Source: article PMC11006913
Substitutions are numbered along the chain they refer to.

What follows are sequences tested against CRX (Homo sapiens, UniProt O43186 26-111) (assay: PBM; 200 nM protein, PBS). Conditions: dsDNA, one strand shown.
Sequence of CRX (O43186 26-111): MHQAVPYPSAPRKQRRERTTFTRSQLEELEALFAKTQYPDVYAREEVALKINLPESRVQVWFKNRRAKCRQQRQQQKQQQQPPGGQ
With TAACCTTA the binding signal was 9.78 upbm affinity estimate (log intensity, higher = more binding, comparable within an allelic series).
GGGGACCC was tested, and the binding signal was 8.16 upbm affinity estimate (log intensity, higher = more binding, comparable within an allelic series).
For GAGGTACC, the binding signal was 8.08 upbm affinity estimate (log intensity, higher = more binding, comparable within an allelic series).
In the case of AGGTGCCC, the binding signal is reported as 8.39 upbm affinity estimate (log intensity, higher = more binding, comparable within an allelic series).
GTGGATTA was tested, and the binding signal was 13.3 upbm affinity estimate (log intensity, higher = more binding, comparable within an allelic series).
For GACGCGTC, the binding signal was 8.63 upbm affinity estimate (log intensity, higher = more binding, comparable within an allelic series).
CCCCTGGA was tested, and the binding signal was 8.32 upbm affinity estimate (log intensity, higher = more binding, comparable within an allelic series).
In the case of ATATTAAT, the binding signal is reported as 11.6 upbm affinity estimate (log intensity, higher = more binding, comparable within an allelic series).
CAGATTAA was tested, and the binding signal was 13.1 upbm affinity estimate (log intensity, higher = more binding, comparable within an allelic series).
With CGCACCGC the binding signal was 8.16 upbm affinity estimate (log intensity, higher = more binding, comparable within an allelic series).
With ATAATCTG the binding signal was 13 upbm affinity estimate (log intensity, higher = more binding, comparable within an allelic series).
For GGATTACA, the binding signal was 13.1 upbm affinity estimate (log intensity, higher = more binding, comparable within an allelic series).
For GCAGCTGC, the binding signal was 8.45 upbm affinity estimate (log intensity, higher = more binding, comparable within an allelic series).
In the case of CCAGATTA, the binding signal is reported as 13 upbm affinity estimate (log intensity, higher = more binding, comparable within an allelic series).
With AGGGGACC the binding signal was 8.1 upbm affinity estimate (log intensity, higher = more binding, comparable within an allelic series).
For CGGATGAG, the binding signal was 9.93 upbm affinity estimate (log intensity, higher = more binding, comparable within an allelic series).
In the case of TAATCTGA, the binding signal is reported as 12.9 upbm affinity estimate (log intensity, higher = more binding, comparable within an allelic series).
In the case of CTGCTGGC, the binding signal is reported as 8.31 upbm affinity estimate (log intensity, higher = more binding, comparable within an allelic series).
In the case of AGACTATC, the binding signal is reported as 9.61 upbm affinity estimate (log intensity, higher = more binding, comparable within an allelic series).
CAGATTAG was tested, and the binding signal was 13.1 upbm affinity estimate (log intensity, higher = more binding, comparable within an allelic series).
For GCAGATTA, the binding signal was 13 upbm affinity estimate (log intensity, higher = more binding, comparable within an allelic series).
GATTAATA was tested, and the binding signal was 12.7 upbm affinity estimate (log intensity, higher = more binding, comparable within an allelic series).
For ATTTATGG, the binding signal was 10.2 upbm affinity estimate (log intensity, higher = more binding, comparable within an allelic series).
CCAGGGGC was tested, and the binding signal was 7.85 upbm affinity estimate (log intensity, higher = more binding, comparable within an allelic series).
For GGGGCCCC, the binding signal was 8.9 upbm affinity estimate (log intensity, higher = more binding, comparable within an allelic series).
For CCGTCGCC, the binding signal was 8.18 upbm affinity estimate (log intensity, higher = more binding, comparable within an allelic series).
For CCCGACCC, the binding signal was 7.98 upbm affinity estimate (log intensity, higher = more binding, comparable within an allelic series).
For AGATTAGC, the binding signal was 13 upbm affinity estimate (log intensity, higher = more binding, comparable within an allelic series).
For GCCCGGGC, the binding signal was 8.05 upbm affinity estimate (log intensity, higher = more binding, comparable within an allelic series).
CACGCCCC was tested, and the binding signal was 8.24 upbm affinity estimate (log intensity, higher = more binding, comparable within an allelic series).
With CTGGGGCA the binding signal was 8.18 upbm affinity estimate (log intensity, higher = more binding, comparable within an allelic series).
With GGGGCTCA the binding signal was 9.96 upbm affinity estimate (log intensity, higher = more binding, comparable within an allelic series).
In the case of ACAGATTA, the binding signal is reported as 12.8 upbm affinity estimate (log intensity, higher = more binding, comparable within an allelic series).
In the case of CCCTGATC, the binding signal is reported as 10.2 upbm affinity estimate (log intensity, higher = more binding, comparable within an allelic series).
With ACGCAACG the binding signal was 8.38 upbm affinity estimate (log intensity, higher = more binding, comparable within an allelic series).
For CCCGTCCC, the binding signal was 8.36 upbm affinity estimate (log intensity, higher = more binding, comparable within an allelic series).
ATTATCTC was tested, and the binding signal was 11.7 upbm affinity estimate (log intensity, higher = more binding, comparable within an allelic series).
In the case of ACTAATCG, the binding signal is reported as 12.1 upbm affinity estimate (log intensity, higher = more binding, comparable within an allelic series).
GACCGACA was tested, and the binding signal was 8.43 upbm affinity estimate (log intensity, higher = more binding, comparable within an allelic series).
In the case of ACCAGCCC, the binding signal is reported as 8.23 upbm affinity estimate (log intensity, higher = more binding, comparable within an allelic series).

Each sequence was assayed against T1, VENTX (Homo sapiens, UniProt O95231 78-163, R121Q) (assay: PBM; 200 nM protein, PBS). Conditions: dsDNA, one strand shown.
T1 sequence: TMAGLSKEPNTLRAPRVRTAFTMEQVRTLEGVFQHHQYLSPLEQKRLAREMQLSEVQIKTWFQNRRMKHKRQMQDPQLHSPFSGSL
With GAGGTACC the binding signal was 8.02 upbm affinity estimate (log intensity, higher = more binding, comparable within an allelic series).
With CCCCTGGA the binding signal was 7.92 upbm affinity estimate (log intensity, higher = more binding, comparable within an allelic series).
CAGATTAA was tested, and the binding signal was 10.7 upbm affinity estimate (log intensity, higher = more binding, comparable within an allelic series).
In the case of ATAATCTG, the binding signal is reported as 9.97 upbm affinity estimate (log intensity, higher = more binding, comparable within an allelic series).
GGATTACA was tested, and the binding signal was 9.08 upbm affinity estimate (log intensity, higher = more binding, comparable within an allelic series).
With CCAGATTA the binding signal was 10 upbm affinity estimate (log intensity, higher = more binding, comparable within an allelic series).
TAATCTGA was tested, and the binding signal was 10.3 upbm affinity estimate (log intensity, higher = more binding, comparable within an allelic series).
In the case of CTGCTGGC, the binding signal is reported as 7.75 upbm affinity estimate (log intensity, higher = more binding, comparable within an allelic series).
CAGATTAG was tested, and the binding signal was 10.6 upbm affinity estimate (log intensity, higher = more binding, comparable within an allelic series).
With GCAGATTA the binding signal was 10.3 upbm affinity estimate (log intensity, higher = more binding, comparable within an allelic series).
With GATTAATA the binding signal was 11.2 upbm affinity estimate (log intensity, higher = more binding, comparable within an allelic series).
In the case of CCCGACCC, the binding signal is reported as 7.97 upbm affinity estimate (log intensity, higher = more binding, comparable within an allelic series).
With AGATTAGC the binding signal was 10.5 upbm affinity estimate (log intensity, higher = more binding, comparable within an allelic series).
In the case of CTGGGGCA, the binding signal is reported as 8.13 upbm affinity estimate (log intensity, higher = more binding, comparable within an allelic series).
For ACAGATTA, the binding signal was 10.5 upbm affinity estimate (log intensity, higher = more binding, comparable within an allelic series).
ACTAATCG was tested, and the binding signal was 11.6 upbm affinity estimate (log intensity, higher = more binding, comparable within an allelic series).

These sequences were tested against HOXB9 (Homo sapiens, UniProt P17482 171-250, T197M) (assay: PBM; 200 nM protein, PBS). Conditions: dsDNA, one strand shown.
Sequence of HOXB9 (P17482 171-250 T197M): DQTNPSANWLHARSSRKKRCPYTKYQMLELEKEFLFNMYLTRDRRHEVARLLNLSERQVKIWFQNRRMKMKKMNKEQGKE
ATATTAAT was tested, and the binding signal was 10.2 upbm affinity estimate (log intensity, higher = more binding, comparable within an allelic series).
For ATTTATGG, the binding signal was 9.79 upbm affinity estimate (log intensity, higher = more binding, comparable within an allelic series).
With CCAGGGGC the binding signal was 8.38 upbm affinity estimate (log intensity, higher = more binding, comparable within an allelic series).
In the case of GGGGCCCC, the binding signal is reported as 8.67 upbm affinity estimate (log intensity, higher = more binding, comparable within an allelic series).
CACGCCCC was tested, and the binding signal was 8.49 upbm affinity estimate (log intensity, higher = more binding, comparable within an allelic series).

Each sequence was assayed against T2, SIX6 (Homo sapiens, UniProt O95475 114-200, L167I) (assay: PBM; 200 nM protein, PBS). Conditions: dsDNA, one strand shown.
T2 sequence: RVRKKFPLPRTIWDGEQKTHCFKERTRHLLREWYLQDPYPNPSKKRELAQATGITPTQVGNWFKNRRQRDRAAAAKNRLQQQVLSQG
In the case of AGGTGCCC, the binding signal is reported as 8.91 upbm affinity estimate (log intensity, higher = more binding, comparable within an allelic series).
With CGCACCGC the binding signal was 8.91 upbm affinity estimate (log intensity, higher = more binding, comparable within an allelic series).
GCAGCTGC was tested, and the binding signal was 9.09 upbm affinity estimate (log intensity, higher = more binding, comparable within an allelic series).
For CTGCTGGC, the binding signal was 8.86 upbm affinity estimate (log intensity, higher = more binding, comparable within an allelic series).
For AGACTATC, the binding signal was 10.2 upbm affinity estimate (log intensity, higher = more binding, comparable within an allelic series).
With CCAGGGGC the binding signal was 8.79 upbm affinity estimate (log intensity, higher = more binding, comparable within an allelic series).
For GGGGCCCC, the binding signal was 9.09 upbm affinity estimate (log intensity, higher = more binding, comparable within an allelic series).
In the case of CCGTCGCC, the binding signal is reported as 8.85 upbm affinity estimate (log intensity, higher = more binding, comparable within an allelic series).
For CACGCCCC, the binding signal was 9.05 upbm affinity estimate (log intensity, higher = more binding, comparable within an allelic series).
CCCTGATC was tested, and the binding signal was 10.2 upbm affinity estimate (log intensity, higher = more binding, comparable within an allelic series).
For ACGCAACG, the binding signal was 9.07 upbm affinity estimate (log intensity, higher = more binding, comparable within an allelic series).

What follows are sequences tested against HOXA4 (Homo sapiens, UniProt Q00056 201-287, W262R) (assay: PBM; 200 nM protein, PBS). Conditions: dsDNA, one strand shown.
Sequence of HOXA4 (Q00056 201-287 W262R): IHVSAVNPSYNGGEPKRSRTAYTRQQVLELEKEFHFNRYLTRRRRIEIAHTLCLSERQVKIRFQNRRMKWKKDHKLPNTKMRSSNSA
For GTGGATTA, the binding signal was 10.2 upbm affinity estimate (log intensity, higher = more binding, comparable within an allelic series).
In the case of CACGCCCC, the binding signal is reported as 9.84 upbm affinity estimate (log intensity, higher = more binding, comparable within an allelic series).
GGGGCTCA was tested, and the binding signal was 9.76 upbm affinity estimate (log intensity, higher = more binding, comparable within an allelic series).
CCCGTCCC was tested, and the binding signal was 9.79 upbm affinity estimate (log intensity, higher = more binding, comparable within an allelic series).

The sequences below were run against HOXC9 (Homo sapiens, UniProt P31274 178-260, K195R) (assay: PBM; 200 nM protein, PBS). Conditions: dsDNA, one strand shown.
Sequence of HOXC9 (P31274 178-260 K195R): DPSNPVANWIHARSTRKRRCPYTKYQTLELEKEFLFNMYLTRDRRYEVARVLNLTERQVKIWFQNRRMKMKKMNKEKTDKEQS
For GGGGACCC, the binding signal was 9.36 upbm affinity estimate (log intensity, higher = more binding, comparable within an allelic series).
In the case of GACGCGTC, the binding signal is reported as 9.76 upbm affinity estimate (log intensity, higher = more binding, comparable within an allelic series).
For ATATTAAT, the binding signal was 12.5 upbm affinity estimate (log intensity, higher = more binding, comparable within an allelic series).
With AGGGGACC the binding signal was 9.61 upbm affinity estimate (log intensity, higher = more binding, comparable within an allelic series).
In the case of ATTTATGG, the binding signal is reported as 12.7 upbm affinity estimate (log intensity, higher = more binding, comparable within an allelic series).
ATTATCTC was tested, and the binding signal was 11.4 upbm affinity estimate (log intensity, higher = more binding, comparable within an allelic series).
ACCAGCCC was tested, and the binding signal was 9.73 upbm affinity estimate (log intensity, higher = more binding, comparable within an allelic series).

Each sequence was assayed against T3, VENTX (Homo sapiens, UniProt O95231 78-163) (assay: PBM; 200 nM protein, PBS). Conditions: dsDNA, one strand shown.
T3 sequence: T1 sequence with Q44R
With GAGGTACC the binding signal was 8.04 upbm affinity estimate (log intensity, higher = more binding, comparable within an allelic series).
CCCCTGGA was tested, and the binding signal was 7.83 upbm affinity estimate (log intensity, higher = more binding, comparable within an allelic series).
With GGATTACA the binding signal was 9.3 upbm affinity estimate (log intensity, higher = more binding, comparable within an allelic series).
For CTGCTGGC, the binding signal was 7.86 upbm affinity estimate (log intensity, higher = more binding, comparable within an allelic series).
For GATTAATA, the binding signal was 11.8 upbm affinity estimate (log intensity, higher = more binding, comparable within an allelic series).
With CCCGACCC the binding signal was 8.07 upbm affinity estimate (log intensity, higher = more binding, comparable within an allelic series).
